Assay results published in PubChem BioAssay AID463173 (ICCB-Longwood Screening Facility, Harvard Medical School, 2010).
Out of some 52,000 compounds screened, about 4,300 (8.3%) were called active. The list comes from a sample in which actives are over-represented; it also holds similar structures and randomly drawn compounds. A number with no mark means an inactive call. Rule as the data show it: active = survival mostly below about 52% (no sharp cut-off); inactive = mostly above about 56%.

Test system: DeltatarO mutant
Test: S. aureus survival, RN4220 and DeltatarO strains – OD600, teichoic acid synthesis inhibitors, primary screen (AID 463173)
Conditions: S. aureus RN4220 wild type/DeltatarO growth, OD600, 18 h, active compounds read low, screened at 18.75 µg/mL (by protocol)

Compared with `O=C(C1CC1)N1CCc2cc(Br)cc(S(=O)(=O)Nc3ccc(F)c(F)c3)c21`, `COc1ccc(NS(=O)(=O)c2ccc3c(c2)CCN3C(=O)CCC(=O)O)cc1Cl` is lower in survival: 110% for the first, 93% for the second.

Compared with `CCS(=O)(=O)N1CC(=O)N(c2ccc(Cl)cc2)C(C)(C(=O)NC2CCCCCC2)C1` (stereo not drawn), `CCC(C)NC(=O)c1cc2cc(S(=O)(=O)N3CCCCC3)ccc2n1C` (stereo not drawn) is lower in survival: 115% for the first, 55% for the second.

Going from `CCN1CCN(c2c(S(=O)(=O)c3ccccc3)cnc3ccc(Cl)cc23)CC1` to `COc1ccc(C)cc1S(=O)(=O)N1CCN(c2cccc(Cl)c2)CC1`, the survival falls from 124% to 59%.

Compared with `Clc1cccc(-c2noc3ncnc(NC4CCCCC4)c23)c1`, `CN(c1ncnc2c1c(-c1ccccc1)cn2-c1cccc(Cl)c1)C1CCCCC1` is higher in survival: 68% for the first, 83% for the second.

Compared with `Cc1cccc(NC(=O)CSc2nc(-c3cccs3)nc3cc(=O)[nH]n23)c1`, `Cc1cccc(NC(=O)Cn2nnc(C(=O)Nc3ccc(F)c(Cl)c3)c2N)c1` is higher in survival: 87% for the first, 101% for the second.

First: Cc1ncc(CO)c2c1Oc1nc(-c3ccccc3Cl)nc(SCc3ccccc3F)c1C2
Second: CC(CCc1ccccc1)NC(=O)CSc1n[nH]c(-c2ccccc2Cl)n1 (stereo not drawn)
The survival of the first is higher: 72% for the first, 54% for the second.

First: COc1ccc(-c2cc(C(F)F)nc(-n3nc(C)cc3C)n2)cc1
Second: COc1ccc(-c2cc(C(F)(F)F)nc(S(C)(=O)=O)n2)cc1
The survival of the first is higher: 91% for the first, 83% for the second.

Going from `CC(Sc1nc(-c2ccccc2)cc(C(F)(F)F)n1)C(=O)NN1CCCCC1` (stereo not drawn) to `Cc1cc(-c2ccccc2)n2nc(N)nc2n1`, the survival rises from 72% to 99%.

First: CCc1nn(CC(=O)NCCc2ccc(Cl)cc2)c(=O)c2cc3c(OC)cccc3n12
Second: COc1ccc(CCNC(=O)c2cc(Sc3cccc(Cl)c3)nc3ccccc23)cc1OC
The survival of the first is lower: 75% for the first, 89% for the second.

Going from `Clc1ccccc1CNc1ncnc2c1nc1n2CCCC1` to `Cc1cc(C)cc(NC(=O)Cn2nnc(C(=O)NCc3ccccc3Cl)c2N)c1`, the survival falls from 97% to 72%.

Compared with `COC(=O)c1cc(-c2cocc2C=C(C#N)C#N)ccc1Cl`, `COc1ccc(NC(=O)Cn2nnc(C(=O)Nc3ccc(C)c(F)c3)c2N)cc1Cl` is higher in survival: 84% for the first, 118% for the second.

Compared with `CC(C)Oc1ccc(C(=O)N2CC(=O)Nc3ccc(F)cc3C2c2ccc(F)cc2)cc1` (stereo not drawn), `CCc1c(C)sc2c1CCN(C(=O)Nc1ccccc1C(=O)OC)C2c1ccc(F)cc1` (stereo not drawn) is higher in survival: 53% for the first, 105% for the second.

First: CCc1nc2nc(C)c(NS(=O)(=O)c3ccc(F)c(C)c3)c(=O)n2[nH]1
Second: Cc1ccc(S(=O)(=O)Nc2nc(C)c(NC(=O)NC3C=NN=C3)s2)cc1
The survival of the first is higher: 123% for the first, 90% for the second.

Going from `O=C(COCc1cc(-c2ccc(F)cc2)on1)Nc1cc(Cl)ccc1O` to `O=C(COCc1cc(-c2ccc(F)cc2)on1)Nc1cc(Cl)cc(Cl)c1`, the survival rises from 74% to 144%.

Going from `O=C(COCc1cc(-c2cccs2)on1)Nc1cccc(Cl)c1Cl` to `Cc1ccc(Cl)cc1NC(=O)COCc1cc(-c2ccco2)on1`, the survival rises from 75% to 83%.

Going from `Cc1ccc(O)c(NC(=O)COCc2cc(-c3ccco3)on2)c1` to `CCc1ccccc1NC(=O)COCc1cc(-c2ccco2)on1`, the survival falls from 95% to 55%.

Going from `CCc1cccc(NC(=O)CCC(=O)N2CCSc3ccccc32)c1` to `CCc1cccc(NC(=O)CC2Oc3ccc(C)cc3NC2=O)c1` (stereo not drawn), the survival rises from 57% to 79%.

First: CC(C)(C)C(=O)Nc1cccc(C(=O)OCc2cc(=O)n3nc(C4CCCCC4)sc3n2)c1
Second: CCc1c(C)sc2c1CCN(C(=O)Nc1cc(C)cc(C)c1)C2c1ccccc1 (stereo not drawn)
The survival of the first is higher: 124% for the first, 55% for the second.

Going from `COc1ccc(-c2nnc(SCc3nnc(-c4ccccc4)o3)o2)cc1OC` to `COc1ccc(-c2noc(-c3ccc(N4CCCC4)c([N+](=O)[O-])c3)n2)cc1OC`, the survival falls from 73% to 59%.

Going from `Cc1nn(CCC(=O)Nc2cc(F)ccc2F)c(=O)c2nn(-c3ccccc3)c(C)c12` to `COc1cccc(-n2c(=O)c3sc4ccccc4c3n(CC(=O)Nc3ccccc3C)c2=O)c1`, the survival falls from 99% to 74%.

First: CCC(C)(C)n1nnnc1C(c1ccccc1)N1CCc2ccccc2C1 (stereo not drawn)
Second: COc1ccccc1NC(=O)Cn1nnc(C(=O)Nc2ccccc2Br)c1N
The survival of the first is lower: 79% for the first, 89% for the second.

Going from `COc1ccccc1Cn1cc(C(=O)c2ccc(Cl)cc2)c(=O)c2cc3c(cc21)OCCO3` to `COc1cccc(CNC(=O)c2ccc(-c3nc(CS(=O)c4ccccc4)c(C)o3)cc2)c1` (stereo not drawn), the survival rises from 83% to 92%.

Compared with `Cc1ccc(Nc2nc(C(=O)N3CCC(C)CC3)cs2)cc1`, `O=C(c1ccc(Cl)cc1)N1CCC(c2ccncc2)CC1` is lower in survival: 91% for the first, 87% for the second.

First: Cc1cc(C)cc(OCC(=O)NCCc2nc3ccccc3[nH]2)c1
Second: Cc1cccc(OCC(=O)NCCc2nc3ccccc3[nH]2)c1C
The survival of the first is higher: 109% for the first, 79% for the second.

Going from `O=C(NCCc1nc2ccccc2[nH]1)c1ccc(F)cc1` to `COc1ccc(C(=O)NCCc2nc3ccccc3[nH]2)cc1`, the survival rises from 81% to 127%.

Compared with `O=S(=O)(c1ccc(Cl)cc1)c1nnn2c1nc(N1CCCCC1)c1sccc12`, `COc1cccc(Cn2nnc(C(=O)NCc3ccc(Cl)cc3Cl)c2N)c1` is higher in survival: 52% for the first, 71% for the second.

Going from `N#CC(C#N)=C(C#N)c1cc2c([nH]1)CCCC2` to `CCS/C(=C(\C#N)C(N)=O)c1ccc(-c2ccccc2)[nH]1`, the survival falls from 81% to 59%.

Compared with `CCCOc1ccc(C2C(=O)N(C3CCCCC3)CC(=O)N2CCc2ccccc2)cc1OC` (stereo not drawn), `CCc1c(C)sc2c1CCN(C(=O)Nc1cc(Cl)c(OC)cc1OC)C2c1ccccc1` (stereo not drawn) is lower in survival: 86% for the first, 63% for the second.

Going from `O=C(Nc1ccc(Br)cc1)c1cc2nc(-c3ccccc3)cc(-c3ccccc3)n2n1` to `Brc1cccc(-c2cnn3c(-c4ccccc4)cc(-c4ccccc4)nc23)c1`, the survival rises from 65% to 74%.

Going from `Cc1cc(C)n2nc(-c3ccccc3)cc2n1` to `Cc1ccc(NC(=O)Cn2nnc(C(=O)NCCc3ccccc3)c2N)cc1Cl`, the survival rises from 97% to 105%.

Going from `CS(=O)(=O)N(CC(=O)NCCc1ccccc1)c1cc(C(F)(F)F)ccc1Cl` to `Cc1ccc(NC(=O)Cn2nnc(C(=O)NCCc3ccccc3)c2N)cc1`, the survival rises from 68% to 87%.

First: CCOC(=O)c1c(C)[nH]c(C)c1S(=O)(=O)NCC(=O)NCc1cccc(Br)c1
Second: CCc1ccccc1NC(=O)Cn1nnc(C(=O)NCc2cccc(OC)c2)c1N
The survival of the first is higher: 130% for the first, 70% for the second.

Going from `Cc1cc(C)c(Cn2c(CCNC(=O)c3ccco3)nc3ccccc32)c(C)c1` to `COc1cccc(Cn2nnc(C(=O)Nc3cc(C)ccc3C)c2N)c1`, the survival rises from 59% to 100%.

Going from `CCc1ccccc1NC(=O)Cn1nnc(C(=O)NCc2cccs2)c1N` to `Cc1ccc(C)c(NC(=O)c2nnn(CC(=O)Nc3cccc(C)c3C)c2N)c1`, the survival rises from 94% to 98%.

Going from `COc1ccc(-c2nnc(SCC(=O)Nc3c(C)cccc3C)nc2-c2ccc(OC)cc2)cc1` to `COc1cccc(CNC(=O)c2ccc(-c3nc(CS(=O)(=O)c4ccccc4)c(C)o3)cc2)c1`, the survival falls from 92% to 72%.

Compared with `O=C(NCc1cccnc1)C(=O)NCC(c1cccnc1)N1CCN(c2ccc(F)cc2)CC1` (stereo not drawn), `CCc1c(C)sc2c1CCN(C(=O)Nc1cc(C)ccc1OC)C2c1ccc(F)cc1` (stereo not drawn) is higher in survival: 70% for the first, 144% for the second.

Compared with `Cc1ccc(C)c(Cn2nnc(C(=O)NCc3ccc(Cl)cc3Cl)c2N)c1`, `Cc1ccc(Cl)cc1NC(=O)CC1Sc2ccccc2NC1=O` (stereo not drawn) is higher in survival: 62% for the first, 93% for the second.

With `CN(c1ncnc2onc(-c3cccc(Cl)c3)c12)C1CCCCC1` the survival was -17% (active).
`Cc1cc(C(F)(F)F)nn1-c1nc(-c2ccccc2)cc(C(F)(F)F)n1` was tested, and the survival was 17% (active).
In the case of `COc1ccc(-c2cc(C(F)(F)F)nc(-n3nc(C(F)(F)F)cc3C)n2)cc1`, the survival is reported as 16% (active).
`O=C(COCc1cc(-c2ccco2)on1)Nc1cc(Cl)ccc1O` was tested, and the survival was 0% (active).
For `O=C(COCc1cc(-c2ccc(F)cc2)on1)Nc1cccc(Cl)c1Cl`, the survival was 46% (active).
With `O=C(COCc1cc(-c2ccco2)on1)Nc1cccc(Cl)c1Cl` the survival was 32% (active).
In the case of `O=C(COc1ccc(F)cc1)NCCc1nc2ccccc2[nH]1`, the survival is reported as 57% (active).
With `Cc1cc(OCC(=O)NCCc2nc3ccccc3[nH]2)cc(C)c1Cl` the survival was 44% (active).
`CCSC(=C(C#N)C#N)c1cc2c([nH]1)CCCC2` was tested, and the survival was 45% (active).
With `Cc1cc(-c2ccccc2)n2nc(-c3cccc(Br)c3)cc2n1` the survival was 14% (active).
`Cc1cc(-c2ccccc2)n2nc(-c3ccccc3)cc2n1` was tested, and the survival was -3% (active).
`COc1ccc(NC(=O)Cn2nnc(C(=O)Nc3ccc(F)c(Cl)c3)c2N)cc1OC` was tested, and the survival was 37% (active).
With `Cc1ccc(NC(=O)Cn2nnc(C(=O)NCCc3ccccc3)c2N)cc1C` the survival was 46% (active).
In the case of `COc1cccc(CNC(=O)c2nnn(CC(=O)Nc3cc(Cl)ccc3C)c2N)c1`, the survival is reported as 25% (active).
In the case of `CCc1ccccc1NC(=O)Cn1nnc(C(=O)NCc2ccccc2Cl)c1N`, the survival is reported as 20% (active).
In the case of `Nc1c(C(=O)NCc2ccc(Cl)cc2Cl)nnn1Cc1ccc(Br)cc1`, the survival is reported as 45% (active).
`Cc1cccc(NC(=O)Cn2nnc(C(=O)Nc3ccccc3Br)c2N)c1C` was tested, and the survival was 8% (active).
In the case of `CCc1c(C)sc2c1CCN(C(=O)Nc1cc(OC)c(OC)c(OC)c1)C2c1ccccc1` (stereo not drawn), the survival is reported as 25% (active).
`CCc1c(C)sc2c1CCN(C(=O)Nc1ccc(F)c(Cl)c1)C2c1ccc(F)cc1` (stereo not drawn) was tested, and the survival was 46% (active).
